This is an account of results in PubChem BioAssay (NCATS).

Structures are written as SMILES. Where “and” joins values, the source holds several entries; their conditions need not be identical. Equal values may be shown once. Inconclusive results are not listed. A number with no mark means an inactive call. Calls of active or inactive are those of the source. Calls come from the whole dose curve; as a rule, active = well fitted inhibition curve with a large enough effect; inconclusive = small, poorly fitted or top-dose-only effect; inactive = flat fitted curve, though single readings scatter. Where a SMILES comes first, the peptide text is derived from it. Bridges are numbered along the chain shown (N, C = ends). [ ]: non-standard residue; d: D form. The star is where a group is joined. X2 = CC[C@H](C)CCCCC(=O)*; Dab = NCC[C@H](N)C(=O)O

Test [1] can be described thus: Drug repurposing screens with cells derived from glioblastoma tumor samples (AID 1345199). Note: nearly all actives have a fitted effect of over 40% in size. The settings on record: GBM patient neurospheres viability, ATP luminescence, 48 h. The method, boiled down:
(§1)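 Primary testing used CD133+ neurospheres from four GBM patients, seven concentrations, 48 h exposure and ATP-based viability; confirmation added three slower-growing patient lines.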

Another test concerns astro (control astrocytes). The description is as above. The settings on record: viability, ATP luminescence, 48 h; series mostly up to 45.9 µM. An outline of the steps:
as §1

[2] abbreviates: at 45.9 µM (top of the series), tumour line B.
[3] abbreviates: at 45.9 µM (top of the series), tumour line D.
The mark [4] stands for this setting: at 46 µM (top of the series), tumour line A.
[5] abbreviates: at 46.1 µM (top of the series), tumour line C.
[6] abbreviates: at 20 µM (top of the series), tumour line C.
The mark [7] stands for this setting: at 21.2 µM (top of the series), tumour line B.
[8] abbreviates: at 21.2 µM (top of the series), tumour line D.
Where [9] appears, read: at 21.3 µM (top of the series), tumour line A.
% is set by controls: 0 for no effect and ±100 for the full control effect; potency is the fitted concentration of half-maximal effect.

With `CC(C)C[C@H](NC(=O)[C@@H](COC(C)(C)C)NC(=O)[C@H](Cc1ccc(O)cc1)NC(=O)[C@H](CO)NC(=O)[C@H](Cc1c[nH]c2ccccc12)NC(=O)[C@H](Cc1cnc[nH]1)NC(=O)[C@@H]1CCC(=O)N1)C(=O)N[C@@H](CCCN=C(N)N)C(=O)N1CCC[C@H]1C(=O)NNC(N)=O`, the activity, negative = cell killing is -16.4% and -7.35% in test [1] (setting [2]); -27.1% and -14% in test [1] (setting [3]); -28.3% and -17.4% in test [1] (setting [4]); -8.14% and 8.02% in test [1] (setting [5]). Moreover, the Potency result in the test on astro was “inactive”.

On to `CCCOC(=O)c1ccccc1O`, for which the activity, negative = cell killing in test [1] (setting [2]) was -5.91%; in test [1] (setting [3]), 2.55%; in test [1] (setting [4]) it was -23.3%; in test [1] (setting [5]), -5.92%. The Potency entry in the test with astro is “inactive”.

Consider `CC1(C)[C@H]2CC[C@]1(C)[C@H](O)C2`, for which the activity, negative = cell killing in test [1] (setting [2]) was -3.63%; in test [1] (setting [3]), -3.69%; in test [1] (setting [4]), -22.7%; in test [1] (setting [5]) it was -20.6%. Also, the Potency entry in the test on astro is “inactive”.

As to `COC(=O)C(CN)c1c[nH]c2ccc(OC)cc12` (stereo not given), the activity, negative = cell killing was -10.3% in test [1] (setting [2]), -14.4% in test [1] (setting [3]), -30.9% in test [1] (setting [4]) and -0.904% in test [1] (setting [5]). Besides, the Potency entry with astro is “inactive”.

In the case of `NC(=O)CC[C@@H]1NC(=O)[C@H](Cc2ccccc2)NC(=O)[C@H](Cc2ccc(O)cc2)NC(=O)[C@@H](N)CSSC[C@@H](C(=O)N2CCC[C@H]2C(=O)N[C@@H](CCCN=C(N)N)C(=O)NCC(N)=O)NC(=O)[C@H](CC(N)=O)NC1=O`, the activity, negative = cell killing was -4.7% and -11.9% in test [1] (setting [2]); -8.98% and -1.09% in test [1] (setting [3]); -23.2% in test [1] (setting [4]); 9.23% and 16.1% in test [1] (setting [5]). Besides, in the test on astro, the Potency entry was “inactive”.

On to `CC(=O)N=c1sc(S(N)(=O)=O)nn1C`, for which the activity, negative = cell killing is -7.38% in test [1] (setting [6]), -5.71% in test [1] (setting [7]), -24.8% in test [1] (setting [8]) and -18.1% in test [1] (setting [9]). Besides, the Potency result in the test on astro is “inactive”.

Take `O=C(O)CCC/C=C\C[C@@H]1[C@@H](/C=C/[C@@H](O)COc2cccc(C(F)(F)F)c2)[C@H](O)C[C@@H]1O`: the activity, negative = cell killing in test [1] (setting [2]) was -0.927%; in test [1] (setting [3]), 2.71%; in test [1] (setting [4]), -17.8%; in test [1] (setting [5]), 3.43%. The Potency entry with astro was “inactive”.

Take `CC(=O)Oc1cccc(C(=O)O)c1OC(C)=O`: the activity, negative = cell killing in test [1] (setting [2]) is -9%; in test [1] (setting [3]), -8.06%; in test [1] (setting [4]), -12.3%; in test [1] (setting [5]), -14.6%. Moreover, the Potency result in the test with astro is “inactive”.

Regarding `CCOC(=O)c1cc(-c2ccccc2)nc2ccc(C)cc12`, the values for the activity, negative = cell killing in test [1] (setting [2]), in test [1] (setting [3]) and in test [1] (setting [5]) were -20.9%, 9.36% and -13.3%, respectively. In addition, the Potency in test [1] (tumour line A) was 12.6 µM (active). In addition, in the test with astro, the Potency entry is “inactive”.

As to `CC[C@H](C)CCCCC(=O)N[C@@H](CCN)C(=O)N[C@H](C(=O)N[C@@H](CCN)C(=O)N[C@H]1CCNC(=O)[C@@H]([C@H](C)O)NC(=O)[C@H](CCN)NC(=O)[C@H](CCN)NC(=O)[C@H](CC(C)C)NC(=O)[C@@H](CC(C)C)NC(=O)[C@H](CCN)NC1=O)[C@@H](C)O` (X2-[Dab]T[Dab][Dab][Dab][dL]L[Dab][Dab][dT]; lactam 4-C), the activity, negative = cell killing in test [1] (setting [6]) is 7.06%; in test [1] (setting [7]), -0.409%; in test [1] (setting [8]), -6.08%; in test [1] (setting [9]), -17.3%. For the same compound, the Potency result with astro was “inactive”.

As to `FCOC(C(F)(F)F)C(F)(F)F`, the activity, negative = cell killing in test [1] (setting [2]) is -14%; in test [1] (setting [3]), -24.3%; in test [1] (setting [4]) it was -28%; in test [1] (setting [5]), -24.9%. Further, the Potency result in the test on astro is “inactive”.

`O=C1/C(=C\c2cccs2)CCC/C1=C\c1cccs1`: the activity, negative = cell killing in test [1] (setting [2]) is -19.7%; in test [1] (setting [3]) it was -28.6%; in test [1] (setting [5]), -23.9%. Besides, the Potency in test [1] (tumour line A) is 25.1 µM (active). Besides, the Potency entry with astro was “inactive”.

`O=C(O)/C=C/c1ccccc1`: the activity, negative = cell killing in test [1] (setting [2]) is -13.6%; in test [1] (setting [3]), 12.4%; in test [1] (setting [4]), -20.1%; in test [1] (setting [5]), 7.51%. Also, in the test on astro, the Potency entry is “inactive”.

In the case of `NC(=O)c1ccc[n+]([C@@H]2O[C@H](COP(=O)([O-])OP(=O)(O)OC[C@H]3O[C@@H](n4cnc5c(N)ncnc54)[C@H](O)[C@@H]3O)[C@@H](O)[C@H]2O)c1`, the activity, negative = cell killing was -16.9% in test [1] (setting [6]), 8.41% in test [1] (setting [7]), -3.83% in test [1] (setting [8]) and -22.7% in test [1] (setting [9]). In addition, the Potency entry in the test on astro was “inactive”.

Turning to `CCCCCc1ccc(C)cc1O`, the activity, negative = cell killing in test [1] (setting [2]) is -7.13%; in test [1] (setting [3]), 3.04%; in test [1] (setting [4]), -24.1%; in test [1] (setting [5]), -11.1%. In the test with astro, the Potency entry is “inactive”.

Take `O=C(OCc1ccccc1)c1cccnc1`: the activity, negative = cell killing in test [1] (setting [2]) is -17.7%; in test [1] (setting [3]), -1.76%; in test [1] (setting [4]) it was -18.6%; in test [1] (setting [5]), 7.49%. In addition, the Potency result in the test with astro is “inactive”.

For the compound `CNCC(O)c1ccc(OC(=O)C(C)(C)C)c(OC(=O)C(C)(C)C)c1` (stereo not given), the activity, negative = cell killing in test [1] (setting [6]) is 5.42%; in test [1] (setting [7]), -16.5%; in test [1] (setting [8]), -22.8%; in test [1] (setting [9]), -18%. Besides, the Potency result in the test with astro was “inactive”.
